Measurements reported in PubChem BioAssay AID624331 (National Center for Advancing Translational Sciences (NCATS), 2012).
Inconclusive results are not listed. A call without a number means that no potency is given here. The source made the active and inactive calls. Calls follow the shape of the dose curve; as a rule, active = well fitted activation curve with a large enough effect; inconclusive = small, poorly fitted or top-dose-only effect; inactive = no such curve, though single readings can be large or run the other way.
Potency is read from the fitted curve at half-maximal effect.

Test: qHTS assay for re-activators of p53 using a Luc reporter: Hit Validation with no p53 Expressed
Details: p53-null cells, luciferase reporter counter-screen; series mostly up to 46.1 µM
Method in brief: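 Counter-screen of primary hits in a cell line not transfected with p53, in Opti-MEM with 10% FBS; compounds at several concentrations (10 mM stock, 1:5; top 46.1 µM in well), 24 h at 37 deg C, 5% CO2. Luminescence read after 10 min with Amplite reagent.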
With `O=C(c1ccco1)n1c(=S)nc2ccccn21` the Potency was “inactive”. For `O=C(NN=C1CCCCCC1)c1cccs1`, the Potency was “inactive”. For `CCOc1ccc(N/C=C/C(=O)c2ccccc2)c([N+](=O)[O-])c1`, the Potency was “inactive”. With `Cc1cc(C)nc(CC(N)=O)n1` the Potency was “inactive”. In the case of `CCc1cc2c(=O)c(-c3ccc4c(c3)OCCO4)coc2cc1OS(C)(=O)=O`, the Potency is reported as “inactive”. With `O=C(COC(=O)c1ccc(F)cc1)NC1CC1` the Potency was “inactive”. For `Cc1ccc(C2C(C#N)=C(N)Oc3cc4c(cc32)OCO4)cc1` (stereo unspecified), the Potency was “inactive”. With `Cc1nnc(SCC(=O)N2CCOCC2)c2ccccc12` the Potency was “inactive”. With `COc1cc(CNC2CCCCCCC2)c(Br)cc1OCCO` the Potency was “inactive”. For `Cc1nn(-c2ccccc2)c(/N=C/c2ccccc2O)c1-c1ccccc1`, the Potency was “inactive”. In the case of `CC(=O)c1ccc(NC(=O)CCc2nnc3ccc(NCc4ccco4)nn23)cc1`, the Potency is reported as “inactive”. For `O=c1oc2ccccc2nc1/C=C(O)/C=C/c1ccc(F)cc1`, the Potency was “inactive”. In the case of `Cc1ccc(C(=O)c2c3ccc([N+](=O)[O-])cc3[n+]([O-])n2CCCN)cc1`, the Potency is reported as “inactive”. For `Cc1ccc(C(=O)N/N=C2\CCc3ccccc32)c(C)c1`, the Potency was “inactive”. For `COc1ccc(C(=O)N/N=C(\C)c2ccccn2)cc1OC`, the Potency was “inactive”. For `CN1CCc2c(sc(NC(=O)C3COc4ccccc4O3)c2C(N)=O)C1` (stereo unspecified), the Potency was “inactive”. For `Cc1cc2[nH]c3ccccc3c2c(C)n1`, the Potency was “inactive”. For `C/C(=N\NC(=O)c1cccc(Br)c1)c1ccccn1`, the Potency was “inactive”. In the case of `COc1cccc(/C=C2\Oc3ccc(O)cc3C2=O)c1O`, the Potency is reported as “inactive”. For `CCC(=O)Nc1cccc(NC(=S)NC(=O)c2ccc(Cl)cc2)c1`, the Potency was “inactive”. For `N#Cc1ccccc1NC(=O)c1cccc(COc2ccc(Cl)cc2Cl)c1`, the Potency was 116 nM (active).
